Assays:
Test in all cases: DAPPL (digital affinity profiling via proximity ligation, sequencing); 10 mM Tris-HCl pH 7.5, 50 mM NaCl, 1 mM DTT, 4% glycerol, room temperature, 30 min; GST-TFs on glutathione beads, 16-mer random dsDNA library, 0.1% formaldehyde crosslink after washing; high values mean tight binding
FEV = biological target: T1, FEV (Homo sapiens, UniProt Q99581 1-238); conditions: protein: recombinant; tags: N-terminal GST; dsDNA, one strand shown
T1 sequence: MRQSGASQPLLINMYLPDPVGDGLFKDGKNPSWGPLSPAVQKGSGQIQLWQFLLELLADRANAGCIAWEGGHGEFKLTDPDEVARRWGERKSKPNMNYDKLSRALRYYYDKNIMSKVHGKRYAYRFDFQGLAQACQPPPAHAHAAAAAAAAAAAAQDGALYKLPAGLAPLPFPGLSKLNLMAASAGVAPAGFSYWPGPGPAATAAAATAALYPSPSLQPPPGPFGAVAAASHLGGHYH
Procedure, shortened: (§1)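 Binding signal is each hexamer's read frequency for a factor divided by its frequency in the tag-only sample. The factors were GST-fused human transcription factors from yeast, captured on glutathione beads, DNA-barcoded and pooled with that sample. Pools were incubated with 200 nmole of a random double-stranded 16-mer DNA library in Tris/NaCl/DTT/glycerol buffer at room temperature for 30 min, then washed, crosslinked with 0.1% formaldehyde, proximity-ligated with BsaI/T4 ligase (1 h, 37 °C), PCR-amplified and sequenced on an Illumina NextSeq500.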

ETV5 = ETV5 (Homo sapiens, UniProt P41161 1-510); conditions: protein: recombinant; tags: N-terminal GST; dsDNA, one strand shown
Procedure, shortened: as §1

HSF1 = HSF1 (Homo sapiens, UniProt Q00613 1-529); conditions: protein: recombinant; tags: N-terminal GST; chain copies: 3; dsDNA, one strand shown
Procedure, shortened: as §1

SPIC = biological target: T2, SPIC (Homo sapiens, UniProt Q8N5J4 1-248); conditions: protein: recombinant; tags: N-terminal GST; dsDNA, one strand shown
T2 sequence: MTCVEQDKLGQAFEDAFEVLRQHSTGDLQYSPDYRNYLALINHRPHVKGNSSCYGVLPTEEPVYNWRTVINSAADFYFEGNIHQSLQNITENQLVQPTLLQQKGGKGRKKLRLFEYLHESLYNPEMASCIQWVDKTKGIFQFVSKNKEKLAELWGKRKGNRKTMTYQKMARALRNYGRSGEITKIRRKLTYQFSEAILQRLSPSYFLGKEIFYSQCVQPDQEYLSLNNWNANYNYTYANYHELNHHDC
Procedure, shortened: as §1

ELF4 = ELF4 (Homo sapiens, UniProt Q99607 1-663); conditions: protein: recombinant; tags: N-terminal GST; dsDNA, one strand shown
Procedure, shortened: as §1

ELK4 = biological target: T3, ELK4 (Homo sapiens, UniProt P28324-2 1-405); conditions: protein: recombinant; tags: N-terminal GST; dsDNA, one strand shown
T3 sequence: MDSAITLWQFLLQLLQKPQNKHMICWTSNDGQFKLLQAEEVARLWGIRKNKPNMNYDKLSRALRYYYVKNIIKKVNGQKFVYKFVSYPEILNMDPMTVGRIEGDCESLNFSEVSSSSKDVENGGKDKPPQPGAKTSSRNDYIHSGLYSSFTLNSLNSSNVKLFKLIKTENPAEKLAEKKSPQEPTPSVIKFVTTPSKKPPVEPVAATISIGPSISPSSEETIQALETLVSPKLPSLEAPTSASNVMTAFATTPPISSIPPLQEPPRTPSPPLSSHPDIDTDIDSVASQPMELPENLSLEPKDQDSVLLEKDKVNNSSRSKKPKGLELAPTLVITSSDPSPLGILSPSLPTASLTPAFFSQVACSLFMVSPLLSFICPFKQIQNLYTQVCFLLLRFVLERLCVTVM
Procedure, shortened: as §1

ETV2 = biological target: T4, ETV2 (Homo sapiens, UniProt O00321 1-342); conditions: protein: recombinant; tags: N-terminal GST; dsDNA, one strand shown
T4 sequence: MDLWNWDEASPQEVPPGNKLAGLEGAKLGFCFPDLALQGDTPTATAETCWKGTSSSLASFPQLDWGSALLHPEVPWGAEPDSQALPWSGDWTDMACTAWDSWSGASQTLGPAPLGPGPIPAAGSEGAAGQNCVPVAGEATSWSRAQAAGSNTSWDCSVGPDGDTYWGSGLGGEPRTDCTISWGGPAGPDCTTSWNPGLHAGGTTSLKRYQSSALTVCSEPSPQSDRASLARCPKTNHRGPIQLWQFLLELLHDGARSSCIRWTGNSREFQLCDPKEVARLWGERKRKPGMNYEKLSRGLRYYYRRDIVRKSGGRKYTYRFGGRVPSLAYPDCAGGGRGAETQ
Procedure, shortened: as §1

ELF3 = biological target: T5, ELF3 (Homo sapiens, UniProt P78545 1-371); conditions: protein: recombinant; tags: N-terminal GST; dsDNA, one strand shown
T5 sequence: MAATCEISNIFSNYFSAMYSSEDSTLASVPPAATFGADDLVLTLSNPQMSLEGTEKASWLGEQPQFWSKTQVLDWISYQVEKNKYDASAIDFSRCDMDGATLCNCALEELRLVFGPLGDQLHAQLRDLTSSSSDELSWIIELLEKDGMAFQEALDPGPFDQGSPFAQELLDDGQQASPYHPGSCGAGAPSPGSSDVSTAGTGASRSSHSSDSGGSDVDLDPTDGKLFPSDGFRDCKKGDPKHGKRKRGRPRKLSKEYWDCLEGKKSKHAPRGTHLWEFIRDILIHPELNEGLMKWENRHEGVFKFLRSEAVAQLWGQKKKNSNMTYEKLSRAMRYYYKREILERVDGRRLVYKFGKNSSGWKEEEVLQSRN
Procedure, shortened: as §1

CRX = CRX (Homo sapiens, UniProt O43186 1-299); conditions: protein: recombinant; tags: N-terminal GST; dsDNA, one strand shown
Procedure, shortened: as §1

ETV1 = ETV1 (Homo sapiens, UniProt P50549 1-477); conditions: protein: recombinant; tags: N-terminal GST; dsDNA, one strand shown
Procedure, shortened: as §1

ERF = biological target: T6, ERF (Homo sapiens, UniProt P50548 1-548); conditions: protein: recombinant; tags: N-terminal GST; dsDNA, one strand shown
T6 sequence: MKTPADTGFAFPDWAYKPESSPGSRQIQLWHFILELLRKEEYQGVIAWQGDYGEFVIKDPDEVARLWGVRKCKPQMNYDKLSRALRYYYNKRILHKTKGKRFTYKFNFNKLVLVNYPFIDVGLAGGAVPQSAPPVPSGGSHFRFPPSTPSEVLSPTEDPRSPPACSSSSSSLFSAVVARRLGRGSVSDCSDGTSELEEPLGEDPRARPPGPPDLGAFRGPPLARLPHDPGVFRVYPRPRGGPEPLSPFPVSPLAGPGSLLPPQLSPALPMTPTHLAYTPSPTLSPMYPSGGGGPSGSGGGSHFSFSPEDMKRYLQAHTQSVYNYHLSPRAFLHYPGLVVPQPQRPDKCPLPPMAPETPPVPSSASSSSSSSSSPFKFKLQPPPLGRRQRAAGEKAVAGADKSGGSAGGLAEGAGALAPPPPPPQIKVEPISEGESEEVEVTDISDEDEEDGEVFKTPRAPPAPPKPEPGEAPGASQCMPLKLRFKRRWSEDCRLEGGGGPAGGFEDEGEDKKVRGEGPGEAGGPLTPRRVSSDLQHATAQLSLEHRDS
Procedure, shortened: as §1

ETV3L = biological target: T7, ETV3L (Homo sapiens, UniProt Q6ZN32 1-361); conditions: protein: recombinant; tags: N-terminal GST; dsDNA, one strand shown
T7 sequence: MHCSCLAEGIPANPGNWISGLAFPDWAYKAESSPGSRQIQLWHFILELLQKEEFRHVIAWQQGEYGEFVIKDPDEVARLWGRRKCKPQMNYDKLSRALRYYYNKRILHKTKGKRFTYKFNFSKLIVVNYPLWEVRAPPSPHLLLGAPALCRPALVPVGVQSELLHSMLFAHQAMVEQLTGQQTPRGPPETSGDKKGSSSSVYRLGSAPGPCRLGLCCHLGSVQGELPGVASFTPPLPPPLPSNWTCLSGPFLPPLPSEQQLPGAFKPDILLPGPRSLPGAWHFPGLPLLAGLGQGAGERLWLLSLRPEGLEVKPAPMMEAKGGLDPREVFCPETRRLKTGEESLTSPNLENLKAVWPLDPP
Procedure, shortened: as §1

ETS2 = biological target: T8, ETS2 (Homo sapiens, UniProt P15036 1-469); conditions: protein: recombinant; tags: N-terminal GST; dsDNA, one strand shown
T8 sequence: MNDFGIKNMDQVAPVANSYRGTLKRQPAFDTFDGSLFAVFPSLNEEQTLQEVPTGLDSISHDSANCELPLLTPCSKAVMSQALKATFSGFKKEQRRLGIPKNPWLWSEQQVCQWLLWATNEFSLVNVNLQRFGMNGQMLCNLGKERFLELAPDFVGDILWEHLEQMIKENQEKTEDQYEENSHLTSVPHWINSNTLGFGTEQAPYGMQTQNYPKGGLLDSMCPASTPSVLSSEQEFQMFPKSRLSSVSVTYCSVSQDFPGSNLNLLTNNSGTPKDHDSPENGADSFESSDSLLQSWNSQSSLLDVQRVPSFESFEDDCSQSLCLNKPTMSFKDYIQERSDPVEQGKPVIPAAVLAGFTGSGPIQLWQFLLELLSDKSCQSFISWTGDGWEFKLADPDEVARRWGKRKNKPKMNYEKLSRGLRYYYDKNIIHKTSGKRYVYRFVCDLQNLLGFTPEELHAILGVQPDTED
Procedure, shortened: as §1

SPDEF = biological target: T9, SPDEF (Homo sapiens, UniProt O95238 1-335); conditions: protein: recombinant; tags: N-terminal GST; dsDNA, one strand shown
T9 sequence: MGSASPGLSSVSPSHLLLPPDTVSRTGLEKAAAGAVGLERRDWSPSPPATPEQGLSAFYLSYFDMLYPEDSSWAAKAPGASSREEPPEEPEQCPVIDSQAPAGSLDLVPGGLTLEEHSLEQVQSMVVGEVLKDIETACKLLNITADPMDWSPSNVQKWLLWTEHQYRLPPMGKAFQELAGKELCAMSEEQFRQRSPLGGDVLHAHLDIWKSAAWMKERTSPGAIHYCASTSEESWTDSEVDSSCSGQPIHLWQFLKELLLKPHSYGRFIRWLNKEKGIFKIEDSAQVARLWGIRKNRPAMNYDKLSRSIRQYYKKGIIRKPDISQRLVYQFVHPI
Procedure, shortened: as §1

ETV7 = biological target: T10, ETV7 (Homo sapiens, UniProt Q9Y603 1-341); conditions: protein: recombinant; tags: N-terminal GST; dsDNA, one strand shown
T10 sequence: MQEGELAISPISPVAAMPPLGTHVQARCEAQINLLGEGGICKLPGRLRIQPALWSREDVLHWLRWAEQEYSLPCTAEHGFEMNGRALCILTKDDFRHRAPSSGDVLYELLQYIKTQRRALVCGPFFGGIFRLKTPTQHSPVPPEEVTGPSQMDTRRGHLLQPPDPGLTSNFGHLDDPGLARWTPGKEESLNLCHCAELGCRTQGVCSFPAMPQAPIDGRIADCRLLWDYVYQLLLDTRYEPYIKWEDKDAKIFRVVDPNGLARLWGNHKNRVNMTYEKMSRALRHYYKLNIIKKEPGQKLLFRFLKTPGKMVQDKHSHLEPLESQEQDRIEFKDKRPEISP
Procedure, shortened: as §1

ELF5 = biological target: T11, ELF5 (Homo sapiens, UniProt Q9UKW6-2 1-255); conditions: protein: recombinant; tags: N-terminal GST; dsDNA, one strand shown
T11 sequence: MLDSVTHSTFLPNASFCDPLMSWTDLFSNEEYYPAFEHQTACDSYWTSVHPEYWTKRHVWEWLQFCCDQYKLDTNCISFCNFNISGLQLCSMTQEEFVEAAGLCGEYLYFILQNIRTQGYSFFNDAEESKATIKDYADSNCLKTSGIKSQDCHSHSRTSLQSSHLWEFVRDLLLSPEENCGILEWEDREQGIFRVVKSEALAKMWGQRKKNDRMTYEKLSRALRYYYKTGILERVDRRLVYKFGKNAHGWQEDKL
Procedure, shortened: as §1

ETV3 = biological target: T12, ETV3 (Homo sapiens, UniProt P41162-2 1-143); conditions: protein: recombinant; tags: N-terminal GST; dsDNA, one strand shown
T12 sequence: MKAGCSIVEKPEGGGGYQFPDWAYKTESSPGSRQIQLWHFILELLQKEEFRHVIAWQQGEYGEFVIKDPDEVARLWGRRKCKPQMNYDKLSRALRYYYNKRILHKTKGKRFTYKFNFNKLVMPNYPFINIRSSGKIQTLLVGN
Procedure, shortened: as §1

ETV6 = ETV6 (Homo sapiens, UniProt P41212 1-452); conditions: protein: recombinant; tags: N-terminal GST; dsDNA, one strand shown
Procedure, shortened: as §1

Chain of HSF1 (Q00613 whole entry): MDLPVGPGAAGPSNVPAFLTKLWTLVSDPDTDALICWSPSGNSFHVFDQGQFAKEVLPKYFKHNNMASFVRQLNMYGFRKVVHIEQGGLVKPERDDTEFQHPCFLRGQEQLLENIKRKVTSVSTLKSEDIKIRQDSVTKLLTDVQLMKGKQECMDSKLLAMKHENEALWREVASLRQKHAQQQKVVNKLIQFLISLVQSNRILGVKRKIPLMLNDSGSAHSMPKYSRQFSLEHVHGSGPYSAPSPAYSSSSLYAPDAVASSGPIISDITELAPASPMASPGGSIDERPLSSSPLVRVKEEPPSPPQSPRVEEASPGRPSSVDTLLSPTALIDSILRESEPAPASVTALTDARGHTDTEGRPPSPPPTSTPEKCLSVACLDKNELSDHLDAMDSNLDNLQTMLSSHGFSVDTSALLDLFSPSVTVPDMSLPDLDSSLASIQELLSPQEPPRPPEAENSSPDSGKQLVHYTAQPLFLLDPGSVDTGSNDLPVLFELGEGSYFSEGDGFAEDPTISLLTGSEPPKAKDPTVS
Chain of ETV5 (P41161 whole entry): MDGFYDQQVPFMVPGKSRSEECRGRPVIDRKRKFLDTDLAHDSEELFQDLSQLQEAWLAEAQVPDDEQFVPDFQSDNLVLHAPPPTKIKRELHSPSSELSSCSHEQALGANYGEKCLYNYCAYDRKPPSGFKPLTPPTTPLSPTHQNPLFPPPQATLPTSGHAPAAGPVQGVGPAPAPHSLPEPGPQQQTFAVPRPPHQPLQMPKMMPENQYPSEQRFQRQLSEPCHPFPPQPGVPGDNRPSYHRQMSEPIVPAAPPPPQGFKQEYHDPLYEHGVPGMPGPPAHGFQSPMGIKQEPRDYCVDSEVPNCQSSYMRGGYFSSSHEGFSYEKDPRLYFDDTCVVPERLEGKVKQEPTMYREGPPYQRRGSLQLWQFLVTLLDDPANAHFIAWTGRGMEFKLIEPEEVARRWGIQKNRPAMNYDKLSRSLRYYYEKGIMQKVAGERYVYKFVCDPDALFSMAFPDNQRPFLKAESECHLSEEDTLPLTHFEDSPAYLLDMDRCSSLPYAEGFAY
Chain of ELF4 (Q99607 whole entry): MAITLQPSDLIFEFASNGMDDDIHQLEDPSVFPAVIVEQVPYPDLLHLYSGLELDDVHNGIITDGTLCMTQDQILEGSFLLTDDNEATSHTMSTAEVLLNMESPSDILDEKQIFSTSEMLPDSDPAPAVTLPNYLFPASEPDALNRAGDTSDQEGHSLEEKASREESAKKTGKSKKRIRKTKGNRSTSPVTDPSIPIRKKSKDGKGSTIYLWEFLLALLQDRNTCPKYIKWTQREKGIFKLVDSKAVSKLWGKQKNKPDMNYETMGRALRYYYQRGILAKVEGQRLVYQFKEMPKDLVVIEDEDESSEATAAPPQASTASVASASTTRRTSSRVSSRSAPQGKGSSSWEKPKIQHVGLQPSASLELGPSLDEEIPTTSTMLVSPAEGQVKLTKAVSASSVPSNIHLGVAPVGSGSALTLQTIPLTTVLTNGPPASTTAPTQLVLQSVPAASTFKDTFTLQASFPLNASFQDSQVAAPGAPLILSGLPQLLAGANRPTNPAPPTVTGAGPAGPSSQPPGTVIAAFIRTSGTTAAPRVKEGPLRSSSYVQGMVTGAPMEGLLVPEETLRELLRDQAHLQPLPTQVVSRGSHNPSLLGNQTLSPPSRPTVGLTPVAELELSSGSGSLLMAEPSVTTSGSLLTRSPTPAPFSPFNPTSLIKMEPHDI
Chain of ETV1 (P50549 whole entry): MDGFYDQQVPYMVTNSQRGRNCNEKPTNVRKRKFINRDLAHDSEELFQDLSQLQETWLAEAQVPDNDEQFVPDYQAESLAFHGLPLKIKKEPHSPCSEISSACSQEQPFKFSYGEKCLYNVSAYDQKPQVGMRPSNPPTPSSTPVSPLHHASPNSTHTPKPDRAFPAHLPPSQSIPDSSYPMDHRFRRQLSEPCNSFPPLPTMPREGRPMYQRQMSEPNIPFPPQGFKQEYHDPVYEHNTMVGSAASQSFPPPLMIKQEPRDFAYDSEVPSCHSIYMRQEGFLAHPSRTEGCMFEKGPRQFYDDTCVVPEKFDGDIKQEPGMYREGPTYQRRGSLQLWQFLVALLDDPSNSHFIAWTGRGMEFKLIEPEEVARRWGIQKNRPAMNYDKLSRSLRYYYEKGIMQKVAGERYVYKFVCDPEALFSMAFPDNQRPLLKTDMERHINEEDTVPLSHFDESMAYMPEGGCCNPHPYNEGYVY
Chain of ETV6 (P41212 whole entry): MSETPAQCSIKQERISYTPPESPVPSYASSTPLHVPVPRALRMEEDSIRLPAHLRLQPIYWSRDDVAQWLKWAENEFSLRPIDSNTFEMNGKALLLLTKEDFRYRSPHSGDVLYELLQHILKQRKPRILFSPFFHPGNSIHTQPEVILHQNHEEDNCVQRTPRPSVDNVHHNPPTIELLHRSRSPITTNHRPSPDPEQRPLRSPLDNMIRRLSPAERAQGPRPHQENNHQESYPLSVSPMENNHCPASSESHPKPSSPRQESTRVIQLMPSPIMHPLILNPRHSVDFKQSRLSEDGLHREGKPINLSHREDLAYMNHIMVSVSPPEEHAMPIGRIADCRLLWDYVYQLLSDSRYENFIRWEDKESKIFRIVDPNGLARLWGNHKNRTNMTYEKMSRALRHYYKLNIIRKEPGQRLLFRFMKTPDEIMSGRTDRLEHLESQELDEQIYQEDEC
Chain of CRX (O43186 whole entry): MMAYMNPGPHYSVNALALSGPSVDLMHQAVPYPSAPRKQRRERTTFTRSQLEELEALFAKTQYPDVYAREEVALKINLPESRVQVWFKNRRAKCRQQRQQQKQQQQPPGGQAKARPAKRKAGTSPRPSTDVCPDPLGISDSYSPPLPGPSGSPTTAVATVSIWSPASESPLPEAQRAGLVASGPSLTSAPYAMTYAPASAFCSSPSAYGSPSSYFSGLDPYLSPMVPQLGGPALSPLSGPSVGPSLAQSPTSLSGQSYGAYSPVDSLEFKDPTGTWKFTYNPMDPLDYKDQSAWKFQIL

TAAGAA
binding signal (FEV): 1.05 fold enrichment (6-mer frequency, TF over GST control)
binding signal (ETV5): 1.1 fold enrichment (6-mer frequency, TF over GST control)
binding signal (HSF1): 1.77 fold enrichment (6-mer frequency, TF over GST control)
binding signal (SPIC): 1.21 fold enrichment (6-mer frequency, TF over GST control)
binding signal (ELF4): 1.13 fold enrichment (6-mer frequency, TF over GST control)
binding signal (ELK4): 1.09 fold enrichment (6-mer frequency, TF over GST control)
binding signal (ETV2): 1.2 fold enrichment (6-mer frequency, TF over GST control)
binding signal (ELF3): 1.02 fold enrichment (6-mer frequency, TF over GST control)
binding signal (CRX): 1.96 fold enrichment (6-mer frequency, TF over GST control)
binding signal (ETV1): 1.13 fold enrichment (6-mer frequency, TF over GST control)
binding signal (ERF): 1.11 fold enrichment (6-mer frequency, TF over GST control)
binding signal (ETV3L): 1.09 fold enrichment (6-mer frequency, TF over GST control)
binding signal (ETS2): 1.03 fold enrichment (6-mer frequency, TF over GST control)
binding signal (SPDEF): 1.06 fold enrichment (6-mer frequency, TF over GST control)
binding signal (ETV7): 1.12 fold enrichment (6-mer frequency, TF over GST control)
binding signal (ELF5): 1.03 fold enrichment (6-mer frequency, TF over GST control)
binding signal (ETV3): 1.07 fold enrichment (6-mer frequency, TF over GST control)
binding signal (ETV6): 1.08 fold enrichment (6-mer frequency, TF over GST control)

From paper PMC7862700, “An all-to-all approach to the identification of sequence-specific readers for epigenetic DNA modifications on cytosine”
